Bioassay records: PubChem BioAssay, National Center for Advancing Translational Sciences (NCATS)
An excerpt weighted towards active compounds, which were near 5.7% of everything screened.
Nrf2 block = inhibitors of Nrf2 signaling | A549 ARE-Fluc reporter, luciferase luminescence, 18-24 h | Potency, µM (doses to about 46 µM), for inactives: at the top dose activity change, negative = inhibition, usual class: inhibitors | hit rate 2.1% among 360,000; further: potency means the concentration at half of the fitted maximal effect; nearly all actives have a fitted effect of over 60% in size
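Quantitative HTS in A549 cells stably bearing an antioxidant response element-firefly luciferase construct. Inhibition of Nrf2-driven transcription was scored by luminescence after 18-24 h of compound exposure at 37 °C.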
KB-3-1 tox = KB-3-1 parental cell cytotoxicity. hit rate 1.4% among 400,000. KB-3-1 viability, CellTiter-Glo ATP luminescence, 72 h. AID 1347075. Potency, µM (highest dose often 46.1 µM), most hits filed as cytotoxic; further: potency means the concentration at half of the fitted maximal effect; nearly all actives have a fitted effect of over 60% in size
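KB-3-1 cells, DMEM (no phenol red) + 10% FBS; compound by pin transfer, 72 h, 37 °C. Readout: CellTiter-Glo luminescence after 10 min. Data normalized, curve-fitted.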
PI4K2A block = inhibitors of human PI4K2A. Q9BTU6. purified PI4K2A, ADP-Glo luminescence, 1 h; hits give low values. activity change, negative = inhibition, % at 76.9 µM. hit rate 0.13% among 420,000; in the data active means activity change below about -50%; inconclusive means mostly about -30% to -49%;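 further: -100% = wells without enzyme as full effect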
Target sequence (Q9BTU6 whole entry, looked up): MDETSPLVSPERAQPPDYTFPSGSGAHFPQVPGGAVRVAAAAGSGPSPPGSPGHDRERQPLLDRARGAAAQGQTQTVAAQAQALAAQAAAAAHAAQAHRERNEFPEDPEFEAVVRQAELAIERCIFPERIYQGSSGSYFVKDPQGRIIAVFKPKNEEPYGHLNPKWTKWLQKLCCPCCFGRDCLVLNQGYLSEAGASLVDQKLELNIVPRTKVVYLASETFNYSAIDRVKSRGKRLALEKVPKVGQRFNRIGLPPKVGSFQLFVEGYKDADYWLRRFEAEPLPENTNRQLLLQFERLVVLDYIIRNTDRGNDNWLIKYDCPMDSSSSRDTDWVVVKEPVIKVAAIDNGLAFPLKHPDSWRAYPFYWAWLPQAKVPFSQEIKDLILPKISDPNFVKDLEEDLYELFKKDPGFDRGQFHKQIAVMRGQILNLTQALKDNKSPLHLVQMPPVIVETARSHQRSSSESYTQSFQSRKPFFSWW
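Compounds are screened against recombinant PI4K2A using PI as substrate and ATP, the latter dispensed at 300 microM. Reactions run one hour at ambient temperature before ADP-Glo detection; full inhibition defined by wells lacking enzyme.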
A549 viability = A549 cytotoxicity, counter-screen for Nrf2 inhibitors; hit rate 0.16% among 390,000; AID 504648; Potency, µM (series often up to 46 µM), without a hit: at the highest dose activity change, negative = cytotoxicity, actives largely listed as inhibitors; A549 ARE-Fluc cells, CellTiter-Fluor viability, 18-24 h; further: potency means the concentration at half of the fitted maximal effect
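Cytotoxicity counterscreen: CellTiter-Fluor fluorescence was measured in A549 ARE_Fluc cells after 18-24 h of compound exposure in a concentration series. The subsequent BugLite luminescent read reports ARE-luciferase activity.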
KB-V1 cytotox = KB-V1 MDR subline cytotoxicity. KB-V1 MDR cells viability, CellTiter-Glo, 72 h. Potency, µM (top dose mostly 46.1 µM), hits mostly cytotoxic. hit rate 3.4% among 400,000. AID 1347076; further: potency means the concentration at half of the fitted maximal effect; nearly all actives have a fitted effect of over 60% in size
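KB-V1, DMEM (no phenol red) + 10% FBS; cpd pin-transferred, titration series; 72 h, 37 degrees C; CellTiter-Glo, luminescence. Data normalized, curve-fit.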
Giardia kill = Giardia lamblia killing; Giardia lamblia trophozoite viability; activity change, % at 7.66 µM, hits read low; hit rate 0.15% among 340,000; in the data active means activity change below about -80%; inconclusive means between about -30% and that limit;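 further: parasites exposed to compound for two days anaerobically before the ATP read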
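Giardia trophozoites, 100 cells per well, were exposed to compounds for 48 hrs at 37 deg C under anaerobic conditions; viability was then read as ATP content by bioluminescence after 15-30 min at room temperature.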
Active calls of the source: *. Unless noted, the call rests on the fitted dose curve; in most records, active means well fitted curve in the direction sought with a large enough effect; inconclusive means small, poorly fitted or top-dose-only effect, or another doubt; inactive means no such curve, though single readings can be large; an effect the other way counts as inactive or inconclusive. Unless noted, on the % scale 0 is the no-effect control and ±100 the full control effect.

Results for COc1cccc(-c2noc(C3CCCN(S(=O)(=O)c4cccc(Cl)c4C)C3)n2)c1 (configuration not stated) ?
KB-3-1 tox: inactive; PI4K2A block: 0.1; A549 viability: -1.4%; KB-V1 cytotox: 14.6µM*; Giardia kill: -5.2

How did O=C(NCC(c1cccnc1)N1CCN(c2ccccc2F)CC1)c1ccc(F)cc1 (configuration not stated) do in these assays?
Nrf2 block: -1.4%; KB-3-1 tox: inactive; PI4K2A block: -3.6; A549 viability: 0.9%; KB-V1 cytotox: inactive

Results for CCCC1(c2ccccc2)NC(=O)N(CC(=O)c2[nH]c(C)c(C(=O)OCC)c2C)C1=O (configuration not stated) ?
KB-3-1 tox: inconclusive; PI4K2A block: -6.6; A549 viability: -16.5%; KB-V1 cytotox: 23.1µM*; Giardia kill: -3.4

Results for CCOC(=O)C1CCCN(Cc2nc(N)nc(Nc3ccc(Cl)cc3)n2)C1 (configuration not stated) ?
Nrf2 block: 25.9µM*; KB-3-1 tox: inactive; PI4K2A block: -1.0; A549 viability: -18.2%; KB-V1 cytotox: inconclusive; Giardia kill: -2.7

Results for CCOc1ccc(S(=O)(=O)N2CCN(C(=O)CCOc3ccccc3C)CC2)cc1 ?
Nrf2 block: 16.4µM*; KB-3-1 tox: inactive; PI4K2A block: 3.4; A549 viability: -16.0%; KB-V1 cytotox: inactive; Giardia kill: -21.9

How did COC(=O)c1ccc(/C(O)=C(\C#N)c2nc3ccccc3s2)cc1 do in these assays?
Nrf2 block: inconclusive; KB-3-1 tox: inactive; PI4K2A block: 8.8; A549 viability: inconclusive; KB-V1 cytotox: 8.2µM*; Giardia kill: -10.2

What do the screens show for `C#CCN(C)Cc1ccccc1`?
Nrf2 block: 11.1%; KB-3-1 tox: inactive; PI4K2A block: -3.2; A549 viability: 0.7%; KB-V1 cytotox: inactive; Giardia kill: -0.3

How did COc1cc(F)c(S(=O)(=O)N2CCN(S(=O)(=O)c3ccc(N)cc3)CC2)c(F)c1 do in these assays?
Nrf2 block: -6.3%; A549 viability: 2.6%

Results for C=C[C@@H]1CN2CC[C@@H]1C[C@H]2[C@H](O)c1ccnc2ccc(OC)cc12 ?
PI4K2A block: 4.0

How did Cc1ccc2c(c1)NC(=O)CC(c1ccccc1)=N2 do in these assays?
Nrf2 block: 29.1%; KB-3-1 tox: inactive; PI4K2A block: -6.5; A549 viability: -6.2%; KB-V1 cytotox: inactive; Giardia kill: -6.1

What do the screens show for `COC(=O)C1CCC(CNC(=O)C(Cc2ccc3c(c2)OCO3)NC(C)=O)CC1` (configuration not stated)?
PI4K2A block: -0.7

Results for COc1ccc2c(c1)C(=O)CC2 ?
KB-3-1 tox: inactive; KB-V1 cytotox: inactive

What do the screens show for `O=C(CSc1nc2ccccc2o1)NN=C/C=C/c1ccccc1`?
PI4K2A block: -3.5

Results for O=C(Cc1ccc(F)cc1)Nc1nc(-c2ccc(F)c(F)c2)cs1 ?
Nrf2 block: 23.1µM*; KB-3-1 tox: inconclusive; PI4K2A block: 2.6; A549 viability: -29.1%; KB-V1 cytotox: inactive; Giardia kill: 5.9

How did O=C(O)COc1ccc(-c2nccc(-c3ccccn3)n2)cc1 do in these assays?
Nrf2 block: 2.06µM*; KB-3-1 tox: inactive; PI4K2A block: -2.8; A549 viability: -0.9%; KB-V1 cytotox: inconclusive; Giardia kill: -25.7

How did COc1cc(C=Nn2c(-c3ccc(F)cc3)n[nH]c2=S)ccc1OCc1ccccc1 do in these assays?
PI4K2A block: 3.4

What do the screens show for `CCOc1ccc(-n2c(SCC(=O)Nc3ccc(S(=O)(=O)Nc4nccs4)cc3)nnc2-c2ccco2)cc1`?
PI4K2A block: -6.4

How did On1onc2c3cc(-c4ccccc4)nc3ccc21 do in these assays?
Nrf2 block: inconclusive; KB-3-1 tox: inactive; PI4K2A block: 3.5; A549 viability: -7.9%; KB-V1 cytotox: 14.6µM*; Giardia kill: 0.0

How did Cc1ccnc(NC(=O)c2ccccc2NC(=O)c2ccc(Cl)cc2Cl)c1 do in these assays?
Nrf2 block: 15.6%; KB-3-1 tox: 5.8µM*; PI4K2A block: -0.5; A549 viability: -10.9%; KB-V1 cytotox: 3.26µM*; Giardia kill: -19.7

Results for O=C(c1ccco1)N1CCN(c2nc3ccccc3n3nnnc23)CC1 ?
KB-3-1 tox: inactive; PI4K2A block: -11.9; A549 viability: -1.5%; KB-V1 cytotox: inactive; Giardia kill: -9.3

Results for O=C(NN1C(=O)c2ccccc2NC1c1ccc([N+](=O)[O-])o1)c1ccccc1 (configuration not stated) ?
Nrf2 block: -15.4%; KB-3-1 tox: inactive; PI4K2A block: -0.4; A549 viability: -10.4%; KB-V1 cytotox: inactive; Giardia kill: -84.8*

Results for O=C(Nc1ccccc1-c1ccccc1)c1ccc(Cl)c([N+](=O)[O-])c1 ?
Nrf2 block: 16.0%; KB-3-1 tox: 16.4µM*; PI4K2A block: -1.4; A549 viability: 0.2%; KB-V1 cytotox: inactive; Giardia kill: -1.1

What do the screens show for `CC(C)c1ccc(NC(=O)c2snc3ccc(Cl)cc23)cc1`?
Nrf2 block: inconclusive; KB-3-1 tox: 0.0517µM*; PI4K2A block: -2.2; A549 viability: -5.4%; KB-V1 cytotox: inconclusive; Giardia kill: -11.1

What do the screens show for `CCn1c(NC(=O)c2ccc(C)cc2)c2ccccc2nc1=O`?
Nrf2 block: inconclusive; KB-3-1 tox: inactive; PI4K2A block: 6.6; A549 viability: -2.8%; KB-V1 cytotox: 11.6µM*; Giardia kill: -13.2

How did COC(=O)[C@@]12C[C@@H](CC(=O)NCc3cccc4ccccc34)C(=O)N(Cc3cccc4ccccc34)C1=CCC(C)(C)C2 do in these assays?
KB-3-1 tox: inactive; PI4K2A block: 4.1; KB-V1 cytotox: inconclusive

How did O=C(COc1ccc([N+](=O)[O-])cc1)N/N=C/c1cc([N+](=O)[O-])ccc1N1CCOCC1 do in these assays?
Nrf2 block: inconclusive; KB-3-1 tox: inactive; PI4K2A block: -4.4; A549 viability: -15.4%; KB-V1 cytotox: 16.4µM*; Giardia kill: 15.1
